D2 ag-1: agonists of human D2 dopamine receptor (beta-arrestin). P14416. DiscoveRx PathHunter D2 beta-arrestin, luminescence, 90 min; 100% = 57 uM dopamine signal. activation, % (test concentration not listed). hit rate 0.084% among 360,000; in the data active = activation above about 40%; inconclusive = between about 15% and that limit
Target sequence (P14416 whole entry, looked up): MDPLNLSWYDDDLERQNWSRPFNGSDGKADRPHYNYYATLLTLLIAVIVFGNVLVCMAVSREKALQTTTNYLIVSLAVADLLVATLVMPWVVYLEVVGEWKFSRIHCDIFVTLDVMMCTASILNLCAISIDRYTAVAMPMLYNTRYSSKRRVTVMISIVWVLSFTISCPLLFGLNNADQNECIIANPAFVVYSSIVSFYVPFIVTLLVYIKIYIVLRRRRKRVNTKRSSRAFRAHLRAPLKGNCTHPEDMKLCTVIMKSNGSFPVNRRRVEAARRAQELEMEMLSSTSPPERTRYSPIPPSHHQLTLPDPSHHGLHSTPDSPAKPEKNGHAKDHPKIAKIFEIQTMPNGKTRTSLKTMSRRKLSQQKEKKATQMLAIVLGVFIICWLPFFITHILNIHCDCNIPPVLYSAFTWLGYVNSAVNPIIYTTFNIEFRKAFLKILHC
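Agonist mode: compounds alone added to overnight-plated D2 PathHunter cells for 90 min at 37 C, with 57 uM final dopamine (EC100) defining full response. Beta-arrestin recruitment detected by chemiluminescent reagent, read after 1 h at ambient temperature.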
D2 PAM-1: positive allosteric modulators of human D2 dopamine receptor. hit rate 0.34% among 340,000. potentiation, % at 10 µM. HEK293 T-REx D2, calcium flux, EC20 dopamine potentiation. AID 485347;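 active = potentiation over 3 SD above the plate norm, cut at about 30% in these data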; note: 0% is about no effect
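Tetracycline-induced HEK293 T-REx cells force-coupled to calcium signalling expressed D2; compounds were pin-added after a 10 s baseline, read kinetically 180 s, then an EC20 dopamine challenge followed with a further 180 s calcium read.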
D2 ag-2: activates the human D2 dopamine receptor; P14416; HEK293 T-REx D2 cells, calcium flux agonist mode; activation, % at 2 µM; hit rate 0.53% among 340,000;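 active = activation over 3 SD above normal in the single-dose calcium agonist read, cut at about 30% in these data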; note: 0% is about no effect
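HEK293 Trex D2 cells, tetracycline-induced, o/n 30 C 5% CO2; no-wash Ca dye, RT 30–90 min; 10-cycle baseline, 23 nl cpd added, kinetic Ca read 180 s; agonist hits = positive Ca response.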
D2 antag: antagonizes the human D2 dopamine receptor; HEK293 TREx D2 cells, calcium flux, dopamine EC80; inhibition, % at 10 µM; hit rate 2% among 340,000; AID 485344; in the data active = inhibition above about 30%; inactive = below that, where a call was filed; note: 0% is about no effect
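Overnight-induced (tetracycline, 30 C) HEK293 T-REx cells carrying force-coupled D2 receive a no-wash calcium dye, then compound, then EC80 dopamine at 180 s; signals are read kinetically throughout.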
D2 PAM-2: human D2 receptor positive allosteric modulation; DiscoveRx D2 beta-arrestin cells, luminescence, 90 min; 100% = 57 uM dopamine signal; potentiation, % (no concentration beside the values); P14416; hit rate 0.23% among 360,000; AID 624464; in the data active = potentiation above about 50%; inconclusive = mostly about 30% to 49%
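D2 cells co-treated with compound plus 50 nM dopamine (EC20) for 90 min at 37 deg C to detect potentiation. Beta-arrestin recruitment was read as enzyme-fragment luminescence after 1 h at ambient temperature. Full response was set by 57 uM dopamine.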
Numbers without * were called inactive; ? = inconclusive; / = not tested or not shown; ! = a repeat was not active. Only some compounds are listed: those with a hit (about 2.4% of all), similar ones and a draw of the others.

SMILES | D2 ag-1 | D2 PAM-1 | D2 ag-2 | D2 antag | D2 PAM-2
Cc1nc(-c2ccc(Cl)cc2)sc1C1(C)CC(c2cccc(F)c2)=NO1 (configuration not stated) | -2.7 | -1.0 | 0.1 | 30.5* | -5.1
O=C(Nc1ccc(Cl)cc1)NC1CCCC1Cc1ccco1 (configuration not stated) | -2.8 | -16.4 | 0.9 | 53.4* | -25.3
CCCC12CN3CC(C)(CN(C1)C31C(=O)Nc3ccc(C)cc31)C2=O (configuration not stated) | 0.1 | -6.1 | -2.0 | -14.6 | 9.3
Cc1ccc(NC(=O)C2CCCN2S(=O)(=O)c2cccc3nsnc23)cc1Cl (configuration not stated) | / | 12.2 | 0.4 | / | /
Cc1ccc(/C=C\c2nccc3c2[nH]c2ccccc23)cc1 | -4.4 | -23.5 | -0.5 | 44.3* | -35.7
CC(C)[C@H](NC(=O)N1c2ccccc2NC(=O)[C@@H]1C(C)C)C(=O)N1CCC[C@H]1C(=O)O | -5.7 | 8.7 | -0.9 | -8.8 | -29.1
O=C(Nc1cc(-c2nc3ccccc3o2)ccc1Cl)c1cccc2c(Cl)cccc12 | / | -2.8 | / | / | /
CN(c1ccc(OCC(=O)N2CCOCC2)cc1)S(=O)(=O)c1ccc(Cl)cc1 | -0.6 | -9.7 | -0.2 | 35.4* | -2.1
CCc1ccc(OC(=O)c2cccnc2)cc1 | -6.1 | 2.1 | -1.8 | 32.1* | -5.8
CCCCN(CC)CCCNC(=O)c1ccc2c(c1)NC(=O)CN2C | / | -8.6 | 5.0 | / | /
O=C(Nc1cccc(C(F)(F)F)c1)c1cc2c(s1)-c1ccccc1OC2 | -2.2 | -16.0 | 0.4 | 40.3* | -13.1
O=C(Nc1cccc(Cl)c1)Nc1c[nH]c(=O)[nH]c1=O | 4.1 | -10.1 | 0.5 | 34.3* | -4.3
Cc1ccc2c(c1)-c1onc(C(=O)N(C)c3cccc(C(F)(F)F)c3)c1CO2 | / | 5.1 | -0.2 | / | /
O=C(Nc1ccccc1)OCCN1CCN(Cc2ccccc2)CCC1=O | -6.2 | -3.8 | -0.9 | 4.0 | -5.6
O=C(CN1C(=O)COc2ccccc21)NCCCN1CCc2ccccc2C1 | -1.2 | -30.3 | -0.5 | 57.7* | -23.8
COc1ccc(CCn2c(O)c(C3=c4ccccc4=NC3=O)sc2=S)cc1OC | 6.0 | 7.2 | -0.5 | 10.5 | 28.1
C/C(=N\NC(=O)c1ccccn1)c1ccc(C(=O)O)s1 | / | -7.2 | -1.4 | 59.3* | /
O=C(COC(=O)c1cc([N+](=O)[O-])ccc1N1CCOCC1)Nc1ccc(Cl)cc1 | 1.9 | -8.1 | 0.6 | 41.8* | -27.5
CCOC(=O)N1CCC(NCCNC(=O)c2cccc(F)c2)CC1 | -1.7 | -23.7 | 5.7 | 60.3* | -20.7
Cc1cc(C(=O)COC(=O)c2ccc3c(c2)NC(=O)CS3)c(C)n1CCc1ccc(Cl)cc1 | 1.5 | 14.3 | -0.8 | 63.4* | 6.2
Cc1ccc(C(=O)Nc2nc(-c3ccccn3)cs2)cc1S(=O)(=O)N1CCOCC1 | 9.9 | -5.1 | -0.3 | 13.8 | 3.5
Cc1oc2cc3oc(=O)c(CCC(=O)N(C)CC(=O)O)c(C)c3cc2c1C | -3.6 | 12.1 | -1.0 | -4.1 | -2.1
Cc1ccc(S(=O)(=O)NCC(=O)OCC(=O)N(CCC#N)c2ccccc2)cc1 | -4.2 | / | / | / | -4.9
COCCc1ccc(OCC(O)CNC(C)C)cc1 (configuration not stated) | -1.5 | -4.3 | 1.2 | 33.9*! | -0.1
CN(C)S(=O)(=O)c1cccc(C(=O)Nc2ccccc2)c1 | 6.5 | 2.6 | -0.3 | 47.0* | -4.4
SMILES | D2 ag-1 | D2 PAM-1 | D2 ag-2 | D2 antag | D2 PAM-2
CN(CCC(=O)Nc1ccc2c(c1)OCO2)Cc1ccccc1 | -1.5 | -5.4 | 0.9 | -25.9 | -24.1
Cc1ccc(NC(=O)Cc2ccccc2)cc1S(=O)(=O)N1CCOCC1 | 3.2 | / | / | / | -7.6
O=C(CSc1nc2c(sc3ccccc32)c(=O)n1CCCN1CCCC1)NCC1CCCO1 (configuration not stated) | -0.2 | 41.0* | 0.9 | 11.8 | -36.2
Cc1ccc(C(NC(=O)c2ccccc2S(C)(=O)=O)c2ccccc2)cc1 (configuration not stated) | -0.9 | 34.2* | -0.6 | -17.4 | -4.6
Cc1ccc(C(=O)NNC(=S)NC(=O)c2ccc(Cl)cc2Cl)cc1 | -1.7 | -22.8 | 70.1* | -1.1 | 0.8
COc1ccc2[nH]c3c(c2c1)CCN1C(=O)N([C@@H](C)C(=O)NC2CC2)C(=O)[C@]31C | 8.1 | -0.9 | 30.4* | 3.1 | 0.2
CC(=O)c1cccc(N2C(=NC(=O)CCc3ccccc3)SC3CS(=O)(=O)CC32)c1 (configuration not stated) | -1.7 | -1.8 | -0.3 | 31.8* | -7.0
CC(C)C1Nc2ccc(C(=O)NCCCN3CCOCC3)cc2NC1=O (configuration not stated) | -1.3 | -1.6 | 0.4 | 25.4 | -14.3
CNc1nc(C)nc(N/N=C/c2ccccc2)n1 | 9.9 | -1.9 | 12.3 | 42.4* | -5.2
Cc1nonc1C1CCCN1Cc1cn[nH]c1-c1ccc(-c2ccccc2)cc1 (configuration not stated) | -2.5 | 7.0 | 0.1 | 9.3 | -11.2
O=C(COC(=O)c1cc([N+](=O)[O-])ccc1N1CCOCC1)c1ccc(OC(F)F)cc1OC(F)F | ? | -7.1 | 1.6 | 44.0* | -20.5
COc1ccccc1NC(=O)c1cccc(S(=O)(=O)N2CCN(Cc3ccccc3)CC2)c1 | -2.4 | 0.6 | -0.3 | 10.5 | -66.9
COc1ccccc1CCNC(=O)C(=O)NCC1OCCCN1S(=O)(=O)c1cc(C)ccc1C (configuration not stated) | -2.3 | -1.2 | -1.1 | 33.9* | -10.9
COc1cccc(OCC(O)CN2CCN(c3ccc(Cl)cc3)CC2)c1 (configuration not stated) | -3.8 | -17.2 | 7.5 | -42.1 | -26.2
CCC(=O)N1CCc2cc(S(=O)(=O)CCC(=O)NCCc3ccc(S(N)(=O)=O)cc3)ccc21 | -1.5 | -6.0 | 0.4 | 32.4* | -6.5
O=C(CCc1ccc(O)c(O)c1)N/N=C/c1ccc2c(c1)OCO2 | ? | 2.0 | 18.7 | 42.3* | -0.8
Cc1ccc(S(=O)(=O)N2CCOCC2)cc1C(=O)N1CCOCC1 | -2.0 | 18.3 | / | / | -2.7
Cn1c(=O)n(C)c2cc([N+](=O)[O-])c(N3CCN(CCO)CC3)cc21 | 0.1 | 3.5 | -0.5 | -2.4 | -8.6
O=c1[nH]c2cc3c(cc2cc1CN(CCc1ccccc1)Cc1nnnn1C1CCCC1)OCCO3 | / | -14.3 | 34.9* | -1.1 | /
CN(C)CCC=C1c2ccccc2C=Cc2ccccc21 | 4.9 | -17.3 | -0.4 | 49.1* | -27.7
Cc1sc(N=Nc2ccc(N(C)C)cc2)[n+]([O-])c1C | -6.5 | / | / | / | -15.8
COc1cc(NC(=O)CCCC(=O)OCC(F)(F)C(F)F)nc(OC)n1 | -0.2 | 6.4 | -1.2 | 52.2* | 9.8
COc1ccc(-c2cc(C(=O)Nc3ccc4c(c3)OCO4)no2)cc1 | -7.4 | 31.5*! | 0.0 | 14.0 | -12.4
COC(=O)c1ccc(OC(=O)CN2C(=O)c3ccccc3C2=O)cc1 | 3.1 | -3.8 | -0.5 | -9.8 | 74.7*
CCOC(=O)C1(CCOc2ccccc2)CCN(Cc2ccc(-n3cccn3)cc2)CC1 | -4.0 | -20.5 | 0.4 | 35.2* | -1.3
O=C(COC(=O)c1cccnc1Cl)c1ccc(Cl)s1 | -8.6 | / | / | / | -5.9
Cc1ccc(S(=O)(=O)Nc2ccc(O)c3cccnc23)cc1 | 9.8 | 31.1* | -1.5 | 20.4 | ?
